About 83,000 compounds went through this panel and 20% of them were active in at least one assay; those are over-represented in the sample as a whole.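 Activity criterion: percent growth below 10, measured after cells in 96-well plates were exposed to a single compound concentration for 48 hours.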 Active and inactive are the calls of the source.
Legend:
Test in all cases: NCI-60 one-dose screen, 48 h (100 = growth as untreated, 0 = no growth, -100 = all killed)
Conditions in all cases: 10 µM unless noted
T-47D breast = system: T-47D breast
BT-549 breast = system: BT-549 breast
MDA-MB-435 melanoma = system: MDA-MB-435 melanoma
SW-620 colon = system: SW-620 colon
MCF7 breast = system: MCF7 breast
HCT-116 colon = system: HCT-116 colon
HCC-2998 colon = system: HCC-2998 colon
KM12 colon = system: KM12 colon

Measured: growth

Cc1ccc(Nc2ccc(Nc3ccc(C)cc3S(=O)(=O)O)c3c2C(=O)c2ccccc2C3=O)c(S(=O)(=O)O)c1
inactive: T-47D breast 111% | BT-549 breast 103% | MDA-MB-435 melanoma 103% | SW-620 colon 92% | MCF7 breast 92.2% | HCT-116 colon 87% | HCC-2998 colon 112% | KM12 colon 96.7%

CC(=O)c1cc2c(o1)C(=O)c1ccccc1C2=O
active: T-47D breast -25.3% | BT-549 breast -87.7% | MDA-MB-435 melanoma -94.4% | SW-620 colon -77.4% | MCF7 breast -65.6% | HCT-116 colon -83.6% | HCC-2998 colon -87.8% | KM12 colon -63.6%

CCC(C)NCc1ccccc1 (stereo unspecified)
inactive: T-47D breast 89.4% | BT-549 breast 95.2% | MDA-MB-435 melanoma 108% | SW-620 colon 101% | MCF7 breast 102% | HCT-116 colon 91.8% | HCC-2998 colon 102% | KM12 colon 100%

O=C(/C=C/C12c3ccccc3C(c3ccccc31)C1C(=O)N(c3ccccc3)C(=O)C12)c1ccc(Cl)cc1 (stereo unspecified)
inactive: T-47D breast 30.4% | BT-549 breast 16.1% | MCF7 breast 18.4%
active: MDA-MB-435 melanoma 0.197% | SW-620 colon 7.56% | HCT-116 colon -18% | HCC-2998 colon -24% | KM12 colon 7.23%

COc1cc(/C=C/C(=O)c2cccc(-n3cc(-c4ccc(Cl)cc4)[nH]c3=O)c2)cc(OC)c1OC
inactive: T-47D breast 41.1% | BT-549 breast 86.2% | MDA-MB-435 melanoma 27.1% | MCF7 breast 11.9% | HCC-2998 colon 75.8% | KM12 colon 46%
active: SW-620 colon -19.4% | HCT-116 colon -45.7%

N#Cc1cnn2c(-c3ccc(Cl)cc3)nc(NC3CC3)nc12
inactive: T-47D breast 82.4% | BT-549 breast 94.2% | MDA-MB-435 melanoma 96.8% | SW-620 colon 103% | MCF7 breast 78% | HCT-116 colon 93.8% | HCC-2998 colon 101% | KM12 colon 98.2%

CNCCNc1nc2ccccc2c2c(=O)c3cc(F)ccc3oc12
inactive: T-47D breast 96.1% | BT-549 breast 69.9% | MDA-MB-435 melanoma 76.5% | SW-620 colon 33.6% | MCF7 breast 45.2% | HCT-116 colon 27.2% | HCC-2998 colon 71.2% | KM12 colon 41.8%

CC(/C=N/NC(=O)c1cc(-c2ccco2)[nH]n1)=C\c1ccccc1
inactive: T-47D breast 96.6% | BT-549 breast 101% | MDA-MB-435 melanoma 89.9% | SW-620 colon 101% | MCF7 breast 99.8% | HCT-116 colon 99.3% | HCC-2998 colon 106% | KM12 colon 93.9%

C=C1C(=O)O[C@H]2[C@H]1CC/C(COC(=O)/C=C\C(=O)NCc1ccc(Cn3c(=O)sn(-c4ccc(C#N)cc4)c3=O)cc1)=C\CC[C@@]1(C)O[C@@H]21
active: T-47D breast -59.9% | BT-549 breast -57.5% | MDA-MB-435 melanoma -79.6% | SW-620 colon -64% | MCF7 breast -51.8% | HCT-116 colon -55.7% | HCC-2998 colon -79.1% | KM12 colon -71.7%

COc1ccc(-c2nc3ncccn3c2/C=C/C(=O)c2cc(OC)c(OC)c(OC)c2)cc1
inactive: T-47D breast 17.8% | BT-549 breast 15.6% | MDA-MB-435 melanoma 15.2%
active: SW-620 colon -1.58% | MCF7 breast 3.17% | HCT-116 colon -84.8% | HCC-2998 colon -58.4% | KM12 colon -56.9%

CCOC(=O)c1cnn2c(-c3ccc(Cl)cc3)nc(NCc3ccccc3)nc12
active: SW-620 colon 4.94% | MCF7 breast 5.18% | HCT-116 colon -15.5%
inactive: T-47D breast 43.3% | BT-549 breast 101% | MDA-MB-435 melanoma 56.2% | HCC-2998 colon 83.9% | KM12 colon 54%

c1ccc([P+](CCCc2n(Cc3ccc4ccccc4c3)c3ccccc3[n+]2Cc2ccc3ccccc3c2)(c2ccccc2)c2ccccc2)cc1
inactive: T-47D breast 56.9% | BT-549 breast 68.1% | MDA-MB-435 melanoma 25.2% | SW-620 colon 35.2% | MCF7 breast 73.9% | HCT-116 colon 24.2% | HCC-2998 colon 53.9% | KM12 colon 32.2%

COc1ccc(/C=C2\COc3ccc(O)cc3C2=O)c(OC)c1
inactive: T-47D breast 56.4% | BT-549 breast 57.8% | SW-620 colon 54.9% | MCF7 breast 54.7% | HCT-116 colon 61.9% | HCC-2998 colon 89.2% | KM12 colon 24.8%
active: MDA-MB-435 melanoma -30%

N#Cc1c(-c2ccc(C(F)(F)F)cc2)cc(N2CC(O)C2)n2c1nc1ccccc12
inactive: T-47D breast 36.1% | BT-549 breast 37.9% | MDA-MB-435 melanoma 83.7% | SW-620 colon 82.8% | MCF7 breast 81.6% | HCT-116 colon 55.4% | HCC-2998 colon 95.6% | KM12 colon 74.2%

COc1ccc(CN2C(=O)/C(=C\c3cc(OC)c(OC)c(OC)c3)c3ccccc32)cc1
inactive: BT-549 breast 24.5% | HCC-2998 colon 16.9%
active: T-47D breast -2.48% | MDA-MB-435 melanoma -10.9% | SW-620 colon -40.3% | MCF7 breast 7.23% | HCT-116 colon -93.8% | KM12 colon -23.7%

O=c1[nH]c(NCc2nnnn2-c2ccc(Br)cc2)nc2sc3c(c12)CCCC3
inactive: T-47D breast 74.3% | BT-549 breast 104% | MDA-MB-435 melanoma 97.4% | SW-620 colon 93.7% | MCF7 breast 92% | HCT-116 colon 81.2% | HCC-2998 colon 110% | KM12 colon 96.1%

CCCCN(Cc1ccc(C(=O)NO)cc1)C(=O)Nc1ccc(OCCCCCCCCCn2cc(CCCCC(=O)N[C@H](C(=O)N3C[C@H](O)C[C@H]3C(=O)NCc3ccc(-c4scnc4C)cc3)C(C)(C)C)nn2)cc1
inactive: T-47D breast 32.2% | BT-549 breast 42.2% | MDA-MB-435 melanoma 34.8% | SW-620 colon 30.7% | HCT-116 colon 20.9% | HCC-2998 colon 57.2% | KM12 colon 22.1%
active: MCF7 breast 8.44%

COc1cc(-c2cc(-c3ccc(Nc4nc(Nc5ccccc5)nc(Nc5ccc(Cl)cc5)n4)cc3)nc(N)n2)cc(OC)c1OC
inactive: T-47D breast 38.4% | BT-549 breast 71.1% | MDA-MB-435 melanoma 63.5% | SW-620 colon 87.2% | MCF7 breast 35.5% | HCT-116 colon 34.9% | HCC-2998 colon 58.2% | KM12 colon 52.4%

COC(=O)/C(=C\c1ccc(OC)cc1)C(=O)N1c2ccccc2Sc2ccccc21
inactive: T-47D breast 48.4% | SW-620 colon 33.6% | MCF7 breast 26.8% | HCT-116 colon 23.3% | HCC-2998 colon 86.8% | KM12 colon 36.1%
active: BT-549 breast -45.7% | MDA-MB-435 melanoma -57.8%

O=C(/C=C/C12c3ccccc3C(c3ccccc31)C1C(=O)NC(=O)C12)c1ccccc1 (stereo unspecified)
active: MCF7 breast 9.25% | KM12 colon 9.85%
inactive: T-47D breast 51.7% | BT-549 breast 23.6% | MDA-MB-435 melanoma 13.8% | SW-620 colon 19.1% | HCT-116 colon 14.3% | HCC-2998 colon 10.4%

CCN(CC)CCCNC(=O)c1ccc(N)cc1
inactive: T-47D breast 102% | BT-549 breast 102% | MDA-MB-435 melanoma 108% | SW-620 colon 97.8% | MCF7 breast 95.1% | HCT-116 colon 94.8% | HCC-2998 colon 126% | KM12 colon 107%

C=CC(=O)N[C@@H](Cc1ccc(-c2cc(Cl)cc(Cl)c2)cc1)[C@@H](O)[C@H](O)C(=O)O
inactive: T-47D breast 96.1% | BT-549 breast 91.9% | MDA-MB-435 melanoma 102% | SW-620 colon 101% | MCF7 breast 93.5% | HCT-116 colon 91.5% | HCC-2998 colon 87.3% | KM12 colon 102%

CCn1c(Sc2nnc(NC(=O)CCN3CCCC3)s2)nc2c1c(=O)n(C)c(=O)n2C
inactive: T-47D breast 102% | BT-549 breast 110% | MDA-MB-435 melanoma 107% | SW-620 colon 105% | MCF7 breast 105% | HCT-116 colon 105% | HCC-2998 colon 114% | KM12 colon 109%

O=C(NCCOCCOCCOCCNC(=O)c1cc2c(o1)C(=O)c1ccccc1C2=O)NC12CC3CC(CC(C3)C1)C2
active: T-47D breast 9.45% | BT-549 breast -84.9% | MDA-MB-435 melanoma -95.9% | SW-620 colon -8.88% | MCF7 breast -63.3% | HCT-116 colon 3.1% | HCC-2998 colon -67.6% | KM12 colon -1.07%

O=C(CCl)N1c2cccc3cccc(c23)N(C(=O)CCl)C1c1cn(-c2ccccc2)nc1-c1cccc([N+](=O)[O-])c1
inactive: T-47D breast 87.7% | BT-549 breast 98.5% | MDA-MB-435 melanoma 84.2% | SW-620 colon 35.4% | MCF7 breast 51.6% | HCT-116 colon 37.3% | HCC-2998 colon 104% | KM12 colon 101%

COc1cc(-c2cccc([N+](=O)[O-])c2)c(-c2nc(-c3ccccc3)c(-c3ccccc3)n2C2CC2)cc1OC
inactive: T-47D breast 23.9% | BT-549 breast 47.2% | MDA-MB-435 melanoma 67.4% | SW-620 colon 76.3% | MCF7 breast 34.8% | HCT-116 colon 26.8% | HCC-2998 colon 81.2% | KM12 colon 67.3%

CCCCS(=O)(=O)Oc1ccc(-c2nc(C)c(C(=O)OCC)s2)cc1C=O
inactive: T-47D breast 80.6% | BT-549 breast 72.2% | MDA-MB-435 melanoma 37.1% | SW-620 colon 30.2% | MCF7 breast 35.6% | HCC-2998 colon 94.4% | KM12 colon 57%
active: HCT-116 colon 8.67%

CCCCNCC(=O)Nc1ccc(C(=O)OCC)cc1
inactive: T-47D breast 96.8% | BT-549 breast 92.5% | MDA-MB-435 melanoma 105% | SW-620 colon 105% | MCF7 breast 98.4% | HCT-116 colon 86.4% | HCC-2998 colon 100% | KM12 colon 103%

Cc1[nH]c(-c2nc3ccccc3[nH]2)c(C)c1C(=O)N1CCc2sccc2C1
inactive: T-47D breast 72.9% | BT-549 breast 94.1% | MDA-MB-435 melanoma 94.9% | SW-620 colon 89% | MCF7 breast 90.2% | HCT-116 colon 92.6% | HCC-2998 colon 110% | KM12 colon 97.6%

CC1(C)N=C(N)N=C(N)N1c1ccc(Cl)c(Cl)c1
inactive: T-47D breast 69.8% | BT-549 breast 42.9% | MDA-MB-435 melanoma 27.4% | SW-620 colon 43.1% | MCF7 breast 21.4% | HCT-116 colon 24.9% | HCC-2998 colon 20.8% | KM12 colon 38.8%

COc1cc2c(=O)n(CCCn3ccnc3)c3c4cc5c(cc4ccc3c2cc1OC)OCO5
inactive: BT-549 breast 28.4% | SW-620 colon 11% | HCC-2998 colon 33.3%
active: T-47D breast -10.9% | MDA-MB-435 melanoma -25.3% | MCF7 breast 4.23% | HCT-116 colon -62.1% | KM12 colon 8.03%

C=CCOc1cccc(/C=C2\SC(=Nc3ccc(O)cc3)NC2=O)c1
active: BT-549 breast -16.3% | MDA-MB-435 melanoma -45.2% | MCF7 breast 7.91% | HCT-116 colon 5.94% | KM12 colon 6.22%
inactive: T-47D breast 60.9% | SW-620 colon 23.4% | HCC-2998 colon 10.6%
